Structures can show the parent of a compound that is named as a salt. ± gives the standard deviation of the averaged measurements.
What was measured:
[1] = tested on: Saccharomyces cerevisiae BY4741 SeMeCo community; experiment: z-score of prototroph abundance vs DMSO median; higher = larger share of this subpopulation than in DMSO controls; details: 10 µM; 24 h; SM minimal medium; subpopulation (auxotrophy): Prototroph
Method in brief: (§1)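 Automated confocal microscopy of paraformaldehyde-fixed cells was used to follow a Saccharomyces cerevisiae BY4741 community carrying four plasmids, each restoring one auxotrophy and encoding a distinct fluorescent protein. The community was pre-grown overnight to OD600 1.0, diluted to 0.3, and added at 70 µl to 384-well plates acoustically predosed with library drugs (10 µM final) for 24 h of growth in minimal SM medium. Single-auxotroph fluorescent strains set thresholds and autofluorescence correction, and each subpopulation's abundance was scored as a z-score against the vehicle-well median.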

[2] = tested on: Saccharomyces cerevisiae BY4741 SeMeCo community; experiment: z-score of subpopulation abundance vs DMSO median, subpopulation auxotrophic for M; higher = larger share of this subpopulation than in DMSO controls; details: 10 µM; 24 h; SM minimal medium; subpopulation (auxotrophy): M
Method in brief: as §1

[3] = tested on: Saccharomyces cerevisiae BY4741 SeMeCo community; experiment: z-score of subpopulation abundance vs DMSO median, subpopulation auxotrophic for L; higher = larger share of this subpopulation than in DMSO controls; details: 10 µM; 24 h; SM minimal medium; subpopulation (auxotrophy): L
Method in brief: as §1

[4] = tested on: Saccharomyces cerevisiae BY4741 SeMeCo community; experiment: z-score of subpopulation abundance vs DMSO median, subpopulation auxotrophic for U; higher = larger share of this subpopulation than in DMSO controls; details: 10 µM; 24 h; SM minimal medium; subpopulation (auxotrophy): U
Method in brief: as §1

[5] = tested on: Saccharomyces cerevisiae BY4741 SeMeCo community; experiment: z-score of subpopulation abundance vs DMSO median, subpopulation auxotrophic for H; higher = larger share of this subpopulation than in DMSO controls; details: 10 µM; 24 h; SM minimal medium; subpopulation (auxotrophy): H
Method in brief: as §1

[6] = tested on: Saccharomyces cerevisiae BY4741 SeMeCo community; experiment: z-score of subpopulation abundance vs DMSO median, subpopulation auxotrophic for LU; higher = larger share of this subpopulation than in DMSO controls; details: 10 µM; 24 h; SM minimal medium; subpopulation (auxotrophy): LU
Method in brief: as §1

[7] = tested on: Saccharomyces cerevisiae BY4741 SeMeCo community; experiment: z-score of subpopulation abundance vs DMSO median, subpopulation auxotrophic for LM; higher = larger share of this subpopulation than in DMSO controls; details: 10 µM; 24 h; SM minimal medium; subpopulation (auxotrophy): LM
Method in brief: as §1

[8] = tested on: Saccharomyces cerevisiae BY4741 SeMeCo community; experiment: z-score of subpopulation abundance vs DMSO median, subpopulation auxotrophic for HM; higher = larger share of this subpopulation than in DMSO controls; details: 10 µM; 24 h; SM minimal medium; subpopulation (auxotrophy): HM
Method in brief: as §1

[9] = tested on: Saccharomyces cerevisiae BY4741 SeMeCo community; experiment: z-score of subpopulation abundance vs DMSO median, subpopulation auxotrophic for HU; higher = larger share of this subpopulation than in DMSO controls; details: 10 µM; 24 h; SM minimal medium; subpopulation (auxotrophy): HU
Method in brief: as §1

[10] = tested on: Saccharomyces cerevisiae BY4741 SeMeCo community; experiment: z-score of subpopulation abundance vs DMSO median, subpopulation auxotrophic for UM; higher = larger share of this subpopulation than in DMSO controls; details: 10 µM; 24 h; SM minimal medium; subpopulation (auxotrophy): UM
Method in brief: as §1

[11] = tested on: Saccharomyces cerevisiae BY4741 SeMeCo community; experiment: z-score of subpopulation abundance vs DMSO median, subpopulation auxotrophic for HL; higher = larger share of this subpopulation than in DMSO controls; details: 10 µM; 24 h; SM minimal medium; subpopulation (auxotrophy): HL
Method in brief: as §1

[12] = tested on: Saccharomyces cerevisiae BY4741 SeMeCo community; experiment: z-score of subpopulation abundance vs DMSO median, subpopulation auxotrophic for HLM; higher = larger share of this subpopulation than in DMSO controls; details: 10 µM; 24 h; SM minimal medium; subpopulation (auxotrophy): HLM
Method in brief: as §1

[13] = tested on: Saccharomyces cerevisiae BY4741 SeMeCo community; experiment: z-score of subpopulation abundance vs DMSO median, subpopulation auxotrophic for LUM; higher = larger share of this subpopulation than in DMSO controls; details: 10 µM; 24 h; SM minimal medium; subpopulation (auxotrophy): LUM
Method in brief: as §1

[14] = tested on: Saccharomyces cerevisiae BY4741 SeMeCo community; experiment: z-score of subpopulation abundance vs DMSO median, subpopulation auxotrophic for HLUM; higher = larger share of this subpopulation than in DMSO controls; details: 10 µM; 24 h; SM minimal medium; subpopulation (auxotrophy): HLUM
Method in brief: as §1

[15] = tested on: Saccharomyces cerevisiae BY4741 SeMeCo community; experiment: z-score of subpopulation abundance vs DMSO median, subpopulation auxotrophic for HUM; higher = larger share of this subpopulation than in DMSO controls; details: 10 µM; 24 h; SM minimal medium; subpopulation (auxotrophy): HUM
Method in brief: as §1

[16] = tested on: Saccharomyces cerevisiae BY4741 SeMeCo community; experiment: mean cell size (pixel area) (pixels); higher = larger cells; details: 10 µM; 24 h; SM minimal medium
Method in brief: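 Mean cell pixel area per well was determined by automated confocal microscopy with Harmony analysis of paraformaldehyde-fixed cells. The cells, a Saccharomyces cerevisiae BY4741 community of four plasmids that each complement one auxotrophy and carry a fluorescent marker, were incubated for 24 h with drug at a final 10 µM in SM medium in 384-well plates. Numbers are averaged over 3 replicates. Same SeMeCo high-content imaging drug screen: Selleck FDA-approved drugs at 10 µM, 24 h in SM medium, 384-well plates, 3 replicates.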

SMILES | z-score of prototroph abundance [1] | z-score of subpopulation abundance [2] | z-score of subpopulation abundance [3] | z-score of subpopulation abundance [4] | z-score of subpopulation abundance [5] | z-score of subpopulation abundance [6] | z-score of subpopulation abundance [7] | z-score of subpopulation abundance [8] | z-score of subpopulation abundance [9] | z-score of subpopulation abundance [10] | z-score of subpopulation abundance [11] | z-score of subpopulation abundance [12] | z-score of subpopulation abundance [13] | z-score of subpopulation abundance [14] | z-score of subpopulation abundance [15] | mean cell size [16]
CC1(C)S[C@@H]2[C@H](NC(=O)Cc3ccccc3)C(=O)N2[C@H]1C(=O)O [Benzathine penicilline] | 0.52 | -0.52 | -0.58 | -0.09 | 0.18 | -0.74 | -0.93 | -0.76 | 0.01 | -0.06 | -0.03 | 0.37 | -0.44 | 0.29 | – | –
CN(C)[C@@H]1C(=O)C(C(N)=O)=C(O)[C@@]2(O)C(=O)C3=C(O)c4c(O)ccc(Cl)c4[C@@H](O)[C@H]3C[C@@H]12 [Demeclocycline HCl] | 0.9 | -1.78 | -0.08 | 0.03 | 0.67 | -0.08 | -0.4 | -1 | -0.34 | -0.64 | 0.01 | -0.17 | -0.57 | -0.17 | -1 | –
COc1ccc(CN2CCN(C(c3ccc(F)cc3)c3ccc(F)cc3)CC2)c(OC)c1OC [Lomerizine 2HCl] | -0.1 | -0.52 | 0.3 | 0.28 | -0.09 | -0.08 | 0.33 | 0.78 | 0.22 | -0.33 | 0.04 | 0.32 | – | -0.64 | – | –
CN[C@@H]1[C@H](O)[C@H](NC)[C@H]2O[C@@]3(O)C(=O)C[C@@H](C)O[C@H]3O[C@@H]2[C@H]1O [Spectinomycin 2HCl] | – | -0.21 | -1.34 | 0.77 | – | -0.16 | -1.03 | – | – | 0.51 | – | -0.57 | -0.18 | -0.32 | -0.21 | 12.6 ± 0.18
O=C(c1ccc(F)cc1)C1CCN(CCn2c(=O)[nH]c3ccccc3c2=O)CC1 [Ketanserin] | 0.15 | 0.03 | -0.47 | – | – | -0.66 | 0.46 | – | -0.13 | – | – | -0.05 | -0.27 | 0.5 | -0.47 | 12.33 ± 0.039
Nc1nc2[nH]cc(CCc3ccc(C(=O)N[C@@H](CCC(=O)O)C(=O)O)cc3)c2c(=O)[nH]1 [Pemetrexed] | 3.89 | -9.06 | 1.61 | -1.55 | 5.02 | 0.04 | – | – | 2.15 | -7.46 | 2.81 | 0.42 | -3.17 | -1.01 | -4.52 | –
Cc1[nH]c(=O)c(C#N)cc1-c1ccncc1 [Milrinone] | 1 | -0.56 | -0.03 | 0.34 | -0.52 | -0.56 | -0.5 | – | -0.62 | -0.1 | -0.41 | -0.75 | -0.06 | -1.21 | – | –
CC(C(=O)O)c1ccc2c(c1)[nH]c1ccc(Cl)cc12 (stereo not drawn) [Carprofen] | 3.42 | -2.06 | -0.33 | -3.82 | 3.31 | -3.11 | -1.27 | – | -2.04 | – | 1.64 | 0.84 | -1.52 | 0.18 | -2.82 | 13.82 ± 0.13
COc1ccc2[nH]c([S@@+]([O-])Cc3ncc(C)c(OC)c3C)nc2c1 [NEXIUM (esomeprazole magnesium)] | -0.6 | 0.2 | 1.11 | -0.8 | 3.24 | 0.11 | – | – | 0.68 | -1.82 | – | 1.32 | 0.51 | -0.44 | -0.41 | 12.5 ± 0.14
CN(C)CCC=C1c2ccccc2CCc2ccccc21 [Amitriptyline HCl] | 0.95 | 0.09 | -0.56 | -0.21 | -0.87 | -1.69 | -0.17 | -0.99 | -0.28 | -0.92 | -0.48 | -1.26 | -0.91 | -0.81 | -0.75 | –
C[C@@H](O)[C@H]1C(=O)N2C(C(=O)O)=C([C@H]3CCCO3)S[C@H]12 [Faropenem Sodium] | -1.08 | 0.61 | -0.03 | 1.08 | – | 0.29 | – | 0.48 | 0.81 | 1.27 | 0 | -0.7 | 0.85 | -0.05 | 0.59 | 12.39 ± 0.088
C[C@@H](NCCCc1cccc(C(F)(F)F)c1)c1cccc2ccccc12 [Cinacalcet HCl] | -0.37 | 0.31 | 2.8 | -1.21 | – | 0.1 | 3.33 | – | -1.71 | -0.3 | 1.05 | 0.67 | 2.57 | 1.57 | – | 12.17 ± 0.037
Cc1c[nH]c(=O)[nH]c1=O [Thymine] | -0.52 | 0.85 | 0.24 | 0.76 | -0.36 | 0.49 | -0.22 | 0.33 | – | 0.58 | -0.04 | 0.64 | 0.24 | – | – | 12.4 ± 0.22
C=CC1=C(C(=O)O)N2C(=O)[C@@H](NC(=O)/C(=N\OCC(=O)O)c3csc(N)n3)[C@H]2SC1 [Cefixime] | 0.71 | -0.61 | -0.33 | 0.43 | -0.5 | -0.02 | – | -0.97 | 0.1 | -0.25 | -0.16 | -0.25 | -1.01 | – | -0.75 | 12.52 ± 0.039
O=C(O)c1ccccc1O [Salicylic acid] | 0.79 | -0.07 | -0.26 | -0.01 | -0.17 | -0.68 | – | – | -1 | -0.89 | -0.19 | -1.09 | – | -0.68 | – | 12.4 ± 0.14
